CR mimetic SO: lowers age-related superoxide in aged yeast cells | 330,000 compounds, 0.18% hits | S. cerevisiae aged cells, superoxide DHE fluorescence; stronger effect = lower value | AID 2690 | superoxide response (% of plate mean), % at 10 µM;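 active = superoxide response under a set limit, about three screen SD below normal, cut at about 65% in these data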;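 note: yeast aged for seven days with compound at 30 °C before DHE staining; 100% = average MFI of all compound-treated wells on the plate with controls excluded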
NLRP3 yeast inh: NALP3 inhibition in yeast; Yeast reconstituted NLRP3/ASC/caspase-1, beta-gal luminescence, 24 h; 330,000 compounds, 0.39% hits; AID 2825; inhibition, % at 10 µM;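 active = inhibition of 50% or more; inactive = inhibition below 50%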;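 note: plate controls were induced DMSO wells for no effect and uninduced yeast grown without galactose for full effect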
tim10-1 inh: inhibits growth of tim10-1 mutant yeast. 330,000 compounds, 2.2% hits. inhibition, % at 20 µM. S. cerevisiae tim10-1 ts strain growth, BacTiter-Glo, 24 h;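 active = inhibition of at least 40%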;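 note: mutant grown at 25 °C; 0% = DMSO wells with yeast and 100% = wells holding no yeast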
tim23-1 inh: growth inhibitors of tim23-1 mutant yeast | inhibition, % at 20 µM | S. cerevisiae tim23-1 growth, BacTiter-Glo luminescence, 24 h | 330,000 compounds, 1.3% hits;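 active = growth inhibition of the mutant yeast at or above 50%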;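 note: temperature-sensitive mutant grown at 25 °C; plate controls were DMSO-treated mutant yeast for no effect and medium wells lacking yeast for full effect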
TIM10 inh: TIM10 yeast growth inhibition | S. cerevisiae TIM10 strain growth, BacTiter-Glo luminescence, 24 h | inhibition, % at 10 µM | 330,000 compounds, 1.4% hits;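 active = inhibition of 40% or more at the single tested concentration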;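 note: wild-type TIM10 isogenic control strain grown at permissive 25 °C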
tim10-1 conf: confirmation of tim10-1 mutant yeast growth inhibitors; shares compounds with tim10-1 inh; S. cerevisiae tim10-1 ts strain growth, BacTiter-Glo, 24 h; inhibition, % at 20 µM; 7,400 compounds, 56% hits; AID 463213;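 active = inhibition of yeast growth at or above a set limit in either of two repeat tests at 20 µM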;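 note: tim10-1 mutant grown at permissive 25 °C to find synthetic lethal compounds; 0% = DMSO yeast wells and 100% = medium wells without yeast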
* = called active by the depositor. A selection: hits, their analogues and other compounds. The true share with any hit is near 3.8%.

`Cc1cc(C=C2C(=O)N(C)C(=S)N(C)C2=O)c(C)n1C1CCCC1` gave CR mimetic SO 93, NLRP3 yeast inh 22, tim10-1 inh 47*, tim23-1 inh 41, TIM10 inh 21 and tim10-1 conf 20.
For CC12CN3CCN(CC(C3)/C1=N/NC(N)=O)C2 the results were CR mimetic SO 107, NLRP3 yeast inh 13, tim10-1 inh 6, tim23-1 inh 7 and TIM10 inh 14.
`Cc1ccc(-c2cc(-c3ccc(C)cc3)[n+](-c3ccccc3)c(-c3ccc(C)cc3)c2)cc1` gave CR mimetic SO 95, NLRP3 yeast inh 31, tim10-1 inh 43*, tim23-1 inh 47, TIM10 inh 15 and tim10-1 conf 23.
Screening Nc1c(C(=O)OCc2ccccc2)c2nc3ccccc3nc2n1Cc1cccs1 returned CR mimetic SO 107, NLRP3 yeast inh 15, tim10-1 inh 45*, tim23-1 inh 22, TIM10 inh 2 and tim10-1 conf 20.
`O=C(COC(=O)Cc1ccccc1)NNC(=O)c1ccc([N+](=O)[O-])cc1` gave CR mimetic SO 116, NLRP3 yeast inh 7, tim10-1 inh -3, tim23-1 inh 5 and TIM10 inh 3.
COC(=O)C[C@]1(C(=O)OC)CN(C#N)N(c2ccc(Cl)cc2)C12c1ccccc1-c1ccccc12 was read as CR mimetic SO 103, NLRP3 yeast inh 26, tim10-1 inh 46*, tim23-1 inh 25, TIM10 inh 32 and tim10-1 conf 21.
Screening Cc1ccc(-c2nn(Cc3ccccc3)cc2C(=O)O)cc1 returned CR mimetic SO 103, NLRP3 yeast inh -4, tim10-1 inh -9, tim23-1 inh 2 and TIM10 inh -17.
Screening O=C(c1ccc2c(c1)N(Cc1ccc(F)cc1)CCS2)N1CCC2(CC1)OCCO2 returned CR mimetic SO 96, NLRP3 yeast inh 9, tim10-1 inh 40*, tim23-1 inh 32, TIM10 inh -3 and tim10-1 conf 10.
For COC(=O)[C@@H]1[C@@H](C(=O)OC)C2(c3ccccc3-c3ccccc32)N(c2ccc(Cl)cc2)N1C#N the results were CR mimetic SO 94, NLRP3 yeast inh 9, tim10-1 inh 33, tim23-1 inh 26 and TIM10 inh 21.
Screening Cc1ccc(CN2CCSc3ccc(C(=O)N4CCC5(CC4)OCCO5)cc32)cc1 returned CR mimetic SO 98, NLRP3 yeast inh 4, tim10-1 inh 46*, tim23-1 inh 43, TIM10 inh 5 and tim10-1 conf 3.
Screening CCN(CC)CCCOC(=O)C(OC(C)C)(c1ccccc1)c1ccccc1 returned CR mimetic SO 102, NLRP3 yeast inh 16, tim10-1 inh 42*, tim23-1 inh 12, TIM10 inh 8 and tim10-1 conf 12.
Cc1c(NC(=O)C(C)OC(=O)Cc2ccccc2)c(=O)n(-c2ccccc2)n1C (stereo unspecified) was read as CR mimetic SO 105, NLRP3 yeast inh 4, tim10-1 inh 4, tim23-1 inh -16 and TIM10 inh 6.
`CC(C)OCC(O)CN1CC2C[C@@H](C1)Cn1c2cccc1=O` (stereo partly specified) gave CR mimetic SO 97, NLRP3 yeast inh -2, tim10-1 inh 19, tim23-1 inh 1 and TIM10 inh -11.
`CC(C)(O)[C@H]1O[C@H]2CC[C@@]3(C)[C@@](O)(CC[C@H]4Cc5c([nH]c6ccccc56)[C@@]43C)C2=CC1=O` gave CR mimetic SO 108, NLRP3 yeast inh 10, tim10-1 inh 47*, tim23-1 inh 45, TIM10 inh 30 and tim10-1 conf 41*.
For CCCCn1c(O)c(C=NC2CC3CCC2(C)C3(C)C)c(=O)[nH]c1=O (stereo unspecified) the results were CR mimetic SO 98, NLRP3 yeast inh 4, tim10-1 inh 55*, tim23-1 inh 25, TIM10 inh 38 and tim10-1 conf 40*.
Screening CN(C)C(=O)Oc1ccc2c(c1)O/C(=C\c1cccc(Cl)c1)C2=O returned CR mimetic SO 105, NLRP3 yeast inh 14, tim10-1 inh 41*, tim23-1 inh 36, TIM10 inh 23 and tim10-1 conf 32*.
For O=C(N/N=C/c1c(O)n(C2CCCCC2)c(=S)[nH]c1=O)c1ccccc1O the results were CR mimetic SO 142, NLRP3 yeast inh 26, tim10-1 inh 53*, tim23-1 inh 24, TIM10 inh -3 and tim10-1 conf 4.
`N#CC(C#N)=Cc1ccc(N2CCCC2)cc1` gave CR mimetic SO 100, NLRP3 yeast inh 42, tim10-1 inh 41*, tim23-1 inh 10, TIM10 inh -2 and tim10-1 conf 17.
`COC(=O)C1=C(c2ccc(-c3ccccc3)c(F)c2)C[C@@H]2CC[C@H]1N2C(=O)NCc1cc(C)oc1C(F)(F)F` gave CR mimetic SO 100, NLRP3 yeast inh 15, tim10-1 inh 17, tim23-1 inh 22 and TIM10 inh 11.
Screening COc1ccc(-n2nc(C(=O)NCC(=O)N3CCC4(CC3)OCCO4)c3ccccc3c2=O)c(OC)c1 returned CR mimetic SO 126, NLRP3 yeast inh -6, tim10-1 inh 14, tim23-1 inh 10 and TIM10 inh -8.
`O=C(CCCOc1ccc(Cl)cc1Cl)N1CCC2(CC1)OCCO2` gave CR mimetic SO 105, NLRP3 yeast inh 18, tim10-1 inh 42*, tim23-1 inh 30, TIM10 inh 24 and tim10-1 conf 33*.
Screening Cn1c(O)c(C=NC2CC3CCC2(C)C3(C)C)c(=O)[nH]c1=O (stereo unspecified) returned CR mimetic SO 95, NLRP3 yeast inh 6, tim10-1 inh 26, tim23-1 inh 31 and TIM10 inh 11.
`Cc1ccc(NC(=O)[C@@H](NC(=O)N2C[C@H]3C[C@@H](C2)c2cccc(=O)n2C3)C(C)C)cc1` gave CR mimetic SO 102, NLRP3 yeast inh -1, tim10-1 inh 5, tim23-1 inh -20 and TIM10 inh -2.
For O=C1CN=C(c2ccccc2)c2cc(Br)ccc2N1Cc1cc(=O)n2ccccc2n1 the results were CR mimetic SO 116, NLRP3 yeast inh -2, tim10-1 inh 41*, tim23-1 inh 19, TIM10 inh 25 and tim10-1 conf 5.
Screening CCOP(=O)(Cc1ccccc1)OCC returned CR mimetic SO 96, NLRP3 yeast inh 13, tim10-1 inh 6, tim23-1 inh 12 and TIM10 inh 5.
For N=C1c2ccccc2CN1c1ccc(F)c([N+](=O)[O-])c1 the results were CR mimetic SO 106, NLRP3 yeast inh -5, tim10-1 inh -7, tim23-1 inh -3 and TIM10 inh -10.
For O=c1c(C=NCc2cccs2)c(O)n(C2CCCCC2)c(=O)n1C1CCCCC1 the results were CR mimetic SO 106, NLRP3 yeast inh 17, tim10-1 inh 16, tim23-1 inh 11 and TIM10 inh 19.
CN(C)c1ccc(-[n+]2c(-c3ccccc3)cc(-c3ccccc3)cc2-c2ccccc2)cc1 was read as NLRP3 yeast inh 13, tim10-1 inh 52*, tim23-1 inh 38, TIM10 inh 34 and tim10-1 conf 37*.
